Screen size: about 16,000 compounds; about 5,700 (36%) were called active. Inconclusive results (about 24%) are left out. The call rests on the fitted dose curve; in most records, active means well fitted curve in the direction sought with a large enough effect; inconclusive means small, poorly fitted or top-dose-only effect, or effect the other way; inactive means no such curve, though single readings can be large or run the other way. Some of the results follow.
These compounds were tested against Cytochrome P450 1A2 (Homo sapiens) (UniProt P05177) (assay: Cytochrome panel assay with activity outcomes). Details: recombinant CYP, pro-luciferin dealkylation, luminescence, p450-cyp1a2; series mostly up to 57.1 µM.
On the % scale 0 is the no-effect control and ±100 the full control effect.

Cytochrome P450 1A2 (Homo sapiens), sequence (P05177 whole entry, looked up): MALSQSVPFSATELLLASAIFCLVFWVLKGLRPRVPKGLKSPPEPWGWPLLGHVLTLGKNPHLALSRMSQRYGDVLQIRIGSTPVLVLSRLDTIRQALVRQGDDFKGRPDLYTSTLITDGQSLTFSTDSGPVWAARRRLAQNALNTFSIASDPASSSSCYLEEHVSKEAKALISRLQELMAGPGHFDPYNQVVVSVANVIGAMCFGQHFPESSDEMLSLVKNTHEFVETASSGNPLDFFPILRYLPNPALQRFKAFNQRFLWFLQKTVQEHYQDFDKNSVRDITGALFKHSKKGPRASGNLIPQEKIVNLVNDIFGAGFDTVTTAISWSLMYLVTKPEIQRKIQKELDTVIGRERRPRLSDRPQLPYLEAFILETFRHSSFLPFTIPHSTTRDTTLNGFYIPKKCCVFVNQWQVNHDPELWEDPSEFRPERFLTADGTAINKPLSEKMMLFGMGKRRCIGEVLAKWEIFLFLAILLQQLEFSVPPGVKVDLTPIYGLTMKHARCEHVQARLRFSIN

activity, negative = inhibition, inactive:
CC(C)C(O)(C(C)C)C(C)C -8.65% [at 11.4 µM]
COCC(=O)Nc1c(I)c(C(=O)NC[C@@H](O)CO)c(I)c(C(=O)N(C)C[C@@H](O)CO)c1I 0.0909% [at 25.6 µM]
CC(C)Cn1cnc2c(Sc3c([N+](=O)[O-])ncn3C)nc(N)nc21 8.13% [at 2.29 µM]
CC(C)N1CCN(c2ccncc2S(=O)(=O)N2CCCCC2)CC1 -16.9% [at 2.29 µM]
Cc1cc2c(nc1C)CCCN2C[C@H](C)O/N=C1/[C@H]2O[C@@H]2[C@@H](O)[C@H]2[C@H]1CCn1c(=O)n(-c3ccccc3)c(=O)n12 2.9% [at 11.4 µM]
CC/C=C\CC[C@H](OC(=O)c1ccc(Br)cc1)C1=CCCCC1=O 1.86% [at 11.4 µM]
O=C(Cn1ccc(=O)[nH]c1=O)Nc1ccc(C(=O)O)c(O)c1 -16.5% [at 2.29 µM]
Cc1c2cccc(Sc3ccccc3)c2c2c3c(cccc13)[S+](c1ccccc1)C2 (stereo not drawn) -17.3% [at 2.29 µM]
C#CCCCO/N=C1/C[C@@H](O)[C@@H](O)[C@@H]2[C@@H]3C(=O)N(C[C@@H]4CCCO4)C(=O)[C@H]3CC[C@H]12 -2.74% [at 11.4 µM]
COc1ccc(C[C@@H]2C(=O)N[C@H](C)C(=O)N(C)[C@@H]3Cc4ccc(cc4)Oc4cc(ccc4O)C[C@H](C(=O)N[C@@H](C)C(=O)N[C@H](C)C(=O)N2C)N(C)C3=O)cc1 -16.4% [at 11.4 µM]

AC50, active:
CCOC(=O)Cc1csc(NC(=O)c2ccc(S(=O)(=O)N3CCCCC3)cc2)n1 15.8 µM
O=C1Nc2ccccc2/C1=N/c1sc2c(c1C(=O)NCCc1ccccc1)CCCC2 2.51 µM
CCCCNC(=S)NNC(=O)CCn1nc(C)c(Br)c1C 14.1 µM
CCNc1nc(NCC)nc(N(C)N)n1 0.708 µM
Cc1[nH]nc(N2CCCCCC2)c1[N+](=O)[O-] 2 µM
CS(=O)(=O)Nc1cccc(-c2nc(NCc3ccccc3)c3ccccc3n2)c1 2.51 µM
COc1ccc(Nc2ncnc3sc(-c4ccccc4)cc23)cc1 0.891 µM
Cc1ccc([N+](=O)[O-])cc1NC(=S)NC(=O)C(C)(C)C 0.2 µM
CS(=O)(=O)Nc1cccc(-c2cncnc2NCc2cccs2)c1 15.8 µM
O=C(OCc1nc2ccccc2[nH]1)C12CC3CC(CC(C3)C1)C2 22.4 µM
C/C(=N\NC(=O)c1cccc(Br)c1)c1ccc(Br)cc1 0.282 µM
CCN(CC(=O)Nc1ccc([N+](=O)[O-])cc1OC)c1ccccc1 12.6 µM
CCn1c(SCC(=O)Nc2nc3ccc(C)cc3s2)nc2c(c1=O)SC(C)C2 (stereo not drawn) 1.58 µM
O=C1CN(c2nc(-c3ccccc3)c3cc(Br)ccc3n2)c2ccccc2N1 2.51 µM
Cc1cnc(CNc2nc(-c3ccccc3Cl)nc3ccccc23)cn1 6.31 µM
Cn1c(Sc2ccc(-c3cccnc3)n2C)ccc1-c1cccnc1 0.398 µM
COc1ccc2nc(NC(C)=O)sc2c1 3.55 µM
CN1CCN(c2nc(-c3ccoc3)nc3ccccc23)CC1 1.26 µM
CCOC(=O)CSc1n[nH]c(NC(=O)c2ccccc2)n1 10 µM
Cc1ccccc1-c1nc(N2CCNCC2)c2ccccc2n1 5.01 µM
CN(C)c1ncc2nc(-c3ccc(F)cc3)c(=O)n(C3CC3)c2n1 1.58 µM
Cn1cccc1C(=O)N1CCC2(CCCN(c3cccc(-c4ccccc4)c3)C2)CC1 15.8 µM

AC50, inactive:
COCCNc1ncncc1-c1c(C)noc1C
CCOc1ccc(N(C(C)C(=O)NC(C)CC)S(C)(=O)=O)cc1 (stereo not drawn)
CO[C@]1(NC(=O)C2SC(=C(C(N)=O)C(=O)O)S2)C(=O)N2C(C(=O)O)=C(CSc3nnnn3C)CS[C@H]21 (stereo partly drawn)
CCOc1ccc(CSC(CC(=O)O)C(=O)O)cc1 (stereo not drawn)
Cc1ccc(S(=O)(=O)NC(=O)c2cccn2C)cc1
CN(C)C(CNC(=O)NC1CCCCC1)c1cccnc1 (stereo not drawn)
CC(=O)Oc1cc(C(F)(F)F)ccc1C(=O)O
Cc1cc([N+](=O)[O-])nn1CC(=O)NNC(=S)Nc1ccc(F)cc1
CC(C)COP(=O)(c1ccc(N(C)C)cc1)C(O)c1ccccc1F (stereo not drawn)
CC(=O)c1c(N2CCC(C(N)=O)CC2)nc(=S)n(-c2ccccc2)c1C
CN(C)CCNC(=O)Cn1nc(-c2ccc(Cl)cc2)ccc1=O
Cc1ccc(S(=O)(=O)N2CCN(C(=O)C3COc4ccccc4O3)CC2)cc1C (stereo not drawn)
C#CCn1c(=O)c2c(ncn2C)n(C)c1=O
CCC(C)[C@H](NC(=O)NC1CCN(Cc2ccccc2)CC1)C(=O)OC (stereo partly drawn)
COc1ccc(Nc2ncc3nc(-c4cccs4)c(=O)n(Cc4cccc(OC)c4)c3n2)cc1
CN(C)[C@@H]1C(=O)C(C(N)=O)=C(O)[C@]2(O)C(=O)C3=C(O)c4c(O)ccc(Cl)c4[C@H](O)[C@H]3C[C@@H]12
Nc1nc2ncc(CNc3ccc(C(=O)N[C@@H](CCC(=O)O)C(=O)O)cc3)nc2c(=O)[nH]1
CCc1ccc(N(C(=O)c2csnn2)C(C(=O)NCc2ccccc2)c2ccco2)cc1 (stereo not drawn)
CCc1cc2c(=O)c(-c3nc4ccccc4[nH]3)coc2cc1OC(=O)N1CCOCC1
CCCCC1CC(/C(C)=N/NC(N)=O)OC1=O (stereo not drawn)
Cc1ccc(-c2nn3c(C)nnc3c3ccccc23)cc1S(=O)(=O)NCc1ccccc1
CCOc1cccc(NC(=O)CSc2nc(C)c3c(c2C#N)CCCC3)c1
O=C(O)Cc1cc2ccccc2nc1C(=O)O
O=C(c1cccc(F)c1)N1CCC2(CC1)CN(c1ccc(-c3ccccc3)cc1)C2
COc1ccc(C(=O)N2CCC[C@@]3(CCN(C(=O)Nc4cccc(C#N)c4)C3)C2)cc1
CN(C)CCO[C@](C)(c1ccccc1)c1ccccn1
CCc1cccc(C)c1NC(=O)CSc1nc2ccc(N3C(=O)c4ccccc4C3=O)cc2s1
CC(=O)Nc1ccc(OCC(O)Cn2cnc3ccccc32)cc1 (stereo not drawn)
CC1(C)CC(NCc2ccc3c(c2)OCO3)CCO1 (stereo not drawn)
COc1ccc(CCNC(=O)c2nnn(CC(=O)Nc3ccccc3C)c2N)cc1OC
FC(F)(F)c1cc(CN2CCC3(CCNCC3)CC2)cc(C(F)(F)F)c1

— PubChem BioAssay AID1851 (National Center for Advancing Translational Sciences (NCATS), 2009)
